# PubChem BioAssay (EPA / NIEHS)
# Inconclusive results are not listed. The source made the active and inactive calls. The calls were made as follows, unless noted: active = hit-call score of the fitted dose curve at least 0.9, where 1 is the maximum; inactive = score below 0.9.
# What was measured:
# [1] = ACEA_ER_80hr: ACEA Biosciences xCELLigence Real-Time Cell Analysis on Estrogen Receptor Agonism for Proliferation (AID 2282667; active = hit-call score of the fitted dose curve at least 0.9, where 1 is the maximum); settings: T47D proliferation, impedance (xCELLigence), 80 h
# Procedure, shortened: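 T47D human breast cells were seeded on electrode plates, monitored overnight, then exposed continuously to compounds in eight-point 1:4 dilutions from 100 uM (max 0.5% DMSO). Impedance-based growth was read at 80 h, fitted upward relative to DMSO.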
# [2] = ATG_CRE_CIS: Attagene CIS-FACTORIAL HepG2 Assay for human cAMP Responsive Element (CRE) binding protein 3 (AID 2282926); settings: HepG2 CRE cis-reporter, Attagene multiplexed mRNA; actives raise or lower the signal
# Procedure, shortened: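 HepG2 cells transiently transfected with a multiplexed reporter library (CRE-driven unit among them) were dosed for 24 h. Reporter mRNA was quantified by RT-PCR, fluorescent labelling, HpaI digestion and capillary electrophoresis, with bidirectional fitting against DMSO baseline.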
# [3] = ATG_CMV_CIS: Attagene CIS-FACTORIAL HepG2 Assay for human CMV (Internal Marker) (AID 2282928); settings: HepG2 CMV promoter reporter, transcription factor profiling; actives raise or lower the signal;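 also: endpoint acts as a background internal control marker rather than a target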
# Procedure, shortened: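 HepG2 cells transiently transfected with multiple cis-regulated reporter units; 24 h compound exposure. Reporter mRNA quantified by RT-PCR, 6-FAM primer-extension labeling, HpaI digestion and capillary electrophoresis; bidirectional fitting against DMSO baseline.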
# [4] = ATG_DR4_LXR_CIS: Attagene CIS-FACTORIAL HepG2 Assay for human Liver X Receptor (LXR), DR4 submotif (AID 2282929); settings: HepG2 Attagene DR4 cis-reporter, mRNA transcription; actives raise or lower the signal
# Procedure, shortened: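 HepG2, transient MRTU transfection, cis-element (DR4) promoter; 24 h compound exposure; total RNA → oligo(dT) RT → PCR → 6-FAM primer extension → HpaI cut → CE. Gain/loss vs DMSO, bidirectional fit.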
# [5] = target: Aryl hydrocarbon receptor (Homo sapiens) (UniProt P35869); assay: ATG_Ahr_CIS: Attagene CIS-FACTORIAL HepG2 Assay for human Aryl Hydrocarbon Receptor (Ahr) (AID 2282930); settings: HepG2 AhR cis-factorial reporter transcription; actives raise or lower the signal
# Aryl hydrocarbon receptor (Homo sapiens), sequence (P35869 whole entry, looked up): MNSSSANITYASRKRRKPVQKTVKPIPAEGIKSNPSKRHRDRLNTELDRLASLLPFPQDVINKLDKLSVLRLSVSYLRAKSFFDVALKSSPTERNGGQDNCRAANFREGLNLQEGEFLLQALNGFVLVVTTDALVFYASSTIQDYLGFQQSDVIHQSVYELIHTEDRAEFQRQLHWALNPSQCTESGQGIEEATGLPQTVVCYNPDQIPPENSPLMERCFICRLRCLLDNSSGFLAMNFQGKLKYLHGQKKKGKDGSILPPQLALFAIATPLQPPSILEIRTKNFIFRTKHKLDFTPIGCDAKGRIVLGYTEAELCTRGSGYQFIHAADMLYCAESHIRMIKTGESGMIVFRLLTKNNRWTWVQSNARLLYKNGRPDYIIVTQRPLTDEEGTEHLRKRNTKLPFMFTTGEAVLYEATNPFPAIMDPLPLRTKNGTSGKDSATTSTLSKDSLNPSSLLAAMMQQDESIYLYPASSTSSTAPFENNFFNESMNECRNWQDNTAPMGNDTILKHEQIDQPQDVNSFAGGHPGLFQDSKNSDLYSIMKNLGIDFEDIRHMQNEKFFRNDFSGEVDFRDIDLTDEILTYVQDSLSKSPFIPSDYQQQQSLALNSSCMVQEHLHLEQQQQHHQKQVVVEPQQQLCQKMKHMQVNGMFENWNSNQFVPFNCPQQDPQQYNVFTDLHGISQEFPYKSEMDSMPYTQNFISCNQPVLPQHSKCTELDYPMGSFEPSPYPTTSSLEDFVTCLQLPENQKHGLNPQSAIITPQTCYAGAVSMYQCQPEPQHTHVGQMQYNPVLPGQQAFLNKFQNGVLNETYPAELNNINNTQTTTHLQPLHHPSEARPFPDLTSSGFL
# Procedure, shortened: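 Transient MRTU transfection of HepG2 → 24 h compound exposure → total RNA, oligo(dT) RT → PCR, 6-FAM extension, HpaI cut → CE fluorescence. DMSO = baseline; bidirectional curve fit.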
# [6] = ATG_AP_1_CIS: Attagene CIS-FACTORIAL HepG2 Assay for human Activator Protein 1 (AP-1) (AID 2282931); settings: HepG2 Attagene cis-factorial AP-1 reporter mRNA; actives raise or lower the signal
# Procedure, shortened: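 Transient MRTU transfection of HepG2 → 24 h chemical treatment → RNA isolation, RT-PCR, 6-FAM labelling, HpaI digest → capillary electrophoresis. Fit: bidirectional, DMSO negative control.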
# [7] = ATG_AP_2_CIS: Attagene CIS-FACTORIAL HepG2 Assay for human Activator Protein 2 (AP-2) (AID 2282932); settings: HepG2 AP-2 cis-reporter, Attagene transcription factor profiling; actives raise or lower the signal
# Procedure, shortened: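 Step one: transient transfection of HepG2 with reporter transcription units. Step two: 24 h chemical exposure. Step three: RNA extraction, RT-PCR, labelled fragment analysis by capillary electrophoresis; DMSO serves as baseline.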
# [8] = ATG_BRE_CIS: Attagene CIS-FACTORIAL HepG2 Assay for human Bone Morphogenetic Protein (BMP) Response Element (BRE) (AID 2282933); settings: HepG2 BMP response element reporter, Attagene transcription factor profiling; actives raise or lower the signal
# Procedure, shortened: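 Fluorescence-labelled reporter cDNA fragments, separated by capillary electrophoresis, gave the signal for this component of a 52-readout multiplex. HepG2 cells were transfected, exposed to chemicals for 24 h, and compared with DMSO using bidirectional fitting.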
# [9] = target: Retinoic acid receptor alpha (Homo sapiens) (UniProt P10276); assay: ATG_DR5_RAR_CIS: Attagene CIS-FACTORIAL HepG2 Assay for human Retinoic Acid Receptor Alpha (RARE), DR5 submotif (AID 2282934); settings: HepG2 Attagene cis-factorial RARE DR5 reporter, mRNA; actives raise or lower the signal
# Retinoic acid receptor alpha (Homo sapiens), sequence (P10276 whole entry, looked up): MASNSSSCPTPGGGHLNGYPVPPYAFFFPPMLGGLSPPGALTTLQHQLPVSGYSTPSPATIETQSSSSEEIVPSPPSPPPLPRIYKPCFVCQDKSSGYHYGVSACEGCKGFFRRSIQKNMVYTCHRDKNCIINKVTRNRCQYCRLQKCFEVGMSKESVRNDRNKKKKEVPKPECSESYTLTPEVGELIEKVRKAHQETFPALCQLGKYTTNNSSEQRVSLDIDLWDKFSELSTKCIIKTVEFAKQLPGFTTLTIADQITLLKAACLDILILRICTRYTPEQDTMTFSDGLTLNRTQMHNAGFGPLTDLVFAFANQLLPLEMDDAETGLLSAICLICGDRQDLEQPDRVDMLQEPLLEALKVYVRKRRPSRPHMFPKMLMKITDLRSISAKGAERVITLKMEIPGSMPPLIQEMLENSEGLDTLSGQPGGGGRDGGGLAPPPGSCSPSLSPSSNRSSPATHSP
# Procedure, shortened: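 Transient MRTU transfection of HepG2; 24 h compound treatment; TriZol RNA, oligo(dT) RT, PCR, FAM labelling, capillary electrophoresis. Bidirectional fit vs DMSO. Endogenous TF activity at DR5 RARE.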
# [10] = target: Transcription factor E2F1 (Homo sapiens) (UniProt Q01094); assay: ATG_E2F_CIS: Attagene CIS-FACTORIAL HepG2 Assay for human E2F Transcription Factor 1 (AID 2282935); settings: HepG2 Attagene cis-reporter, E2F reporter RNA transcripts; actives raise or lower the signal
# Transcription factor E2F1 (Homo sapiens), sequence (Q01094 whole entry, looked up): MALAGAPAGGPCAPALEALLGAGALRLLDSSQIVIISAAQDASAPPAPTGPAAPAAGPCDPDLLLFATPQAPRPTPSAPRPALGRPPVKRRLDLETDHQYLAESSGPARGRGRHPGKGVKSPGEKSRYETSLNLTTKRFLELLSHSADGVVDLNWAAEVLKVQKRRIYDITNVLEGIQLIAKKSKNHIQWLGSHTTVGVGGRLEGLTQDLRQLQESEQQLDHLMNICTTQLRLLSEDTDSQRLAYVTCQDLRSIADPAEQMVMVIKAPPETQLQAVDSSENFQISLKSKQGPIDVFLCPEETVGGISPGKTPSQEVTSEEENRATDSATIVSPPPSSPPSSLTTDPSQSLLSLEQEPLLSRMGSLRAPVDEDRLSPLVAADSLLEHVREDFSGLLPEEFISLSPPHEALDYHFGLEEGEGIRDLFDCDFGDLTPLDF
# Procedure, shortened: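 Total RNA from 24 h-treated, reporter-transfected HepG2 cells undergoes DNase I treatment, oligo(dT) reverse transcription, PCR and 6-FAM primer extension before capillary electrophoresis.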
# [11] = ATG_E_Box_CIS: Attagene CIS-FACTORIAL HepG2 Assay for human Enhancer Box (E-box) (AID 2282936); settings: HepG2 E-box cis-reporter transcription, actives raise or lower the signal
# Procedure, shortened: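 DMSO served as negative control and baseline for bidirectional fitting. Human hepatoma HepG2 cells, transiently transfected with cis-reporter constructs, were dosed 24 h; reporter mRNA read by RT-PCR and capillary electrophoresis.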
# [12] = ATG_M_61_CIS: Attagene CIS-FACTORIAL HepG2 Assay for M61 Transcription Factor (Internal Marker) (AID 2282937); settings: HepG2 Attagene CIS-FACTORIAL M61 internal marker reporter; actives raise or lower the signal
# Procedure, shortened: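 Human liver HepG2, transient MRTU transfection (cis promoter elements), 24 h compound. Total RNA → oligo(dT) RT → PCR → FAM label → HpaI → CE. Internal background marker; bidirectional fitting, DMSO = baseline.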
# [13] = ATG_EGR_CIS: Attagene CIS-FACTORIAL HepG2 Assay for human Early Growth Response 1 (EGR1) (AID 2282938); settings: HepG2 Attagene CIS-FACTORIAL EGR reporter mRNA; actives raise or lower the signal
# Procedure, shortened: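 Transient transfection of human HepG2 with multiple cis-regulated reporter units, chemical exposure 24 h, total RNA isolated. Reverse transcription, PCR, fluorescent labelling and capillary electrophoresis quantify reporter transcripts; activity fitted bidirectionally against DMSO.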
# [14] = ATG_ERE_CIS: Attagene CIS-FACTORIAL HepG2 Assay for Estrogen Response Element (ERE) (AID 2282940); settings: HepG2 ERE cis-reporter, Attagene RNA transcript; actives raise or lower the signal
# Procedure, shortened: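 After a 24 h chemical treatment, RNA from reporter-transfected HepG2 cells is reverse-transcribed, PCR-amplified and fluorescently labelled. Fragments separated by capillary electrophoresis give reporter signal; DMSO serves as negative control.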
# [15] = ATG_Ets_CIS: Attagene CIS-FACTORIAL HepG2 Assay for human Erythroblast Transformation Specific (ETS) (AID 2282941); settings: HepG2 ETS cis-reporter transcription, actives raise or lower the signal
# Procedure, shortened: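 HepG2 cells transiently transfected with cis-promoter reporter transcription units were dosed for 24 h; reporter mRNA was measured by RT-PCR, 6-FAM primer extension, HpaI digestion and capillary electrophoresis, with bidirectional fitting against DMSO baseline.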
# [16] = target: Hepatocyte nuclear factor 3-beta (Homo sapiens) (UniProt Q9Y261); assay: ATG_FoxA2_CIS: Attagene CIS-FACTORIAL HepG2 Assay for human Forkhead box A2 (FOXA2) (AID 2282942); settings: HepG2 cis-reporter transcription factor activity, 24 h; actives raise or lower the signal
# Hepatocyte nuclear factor 3-beta (Homo sapiens), sequence (Q9Y261 whole entry, looked up): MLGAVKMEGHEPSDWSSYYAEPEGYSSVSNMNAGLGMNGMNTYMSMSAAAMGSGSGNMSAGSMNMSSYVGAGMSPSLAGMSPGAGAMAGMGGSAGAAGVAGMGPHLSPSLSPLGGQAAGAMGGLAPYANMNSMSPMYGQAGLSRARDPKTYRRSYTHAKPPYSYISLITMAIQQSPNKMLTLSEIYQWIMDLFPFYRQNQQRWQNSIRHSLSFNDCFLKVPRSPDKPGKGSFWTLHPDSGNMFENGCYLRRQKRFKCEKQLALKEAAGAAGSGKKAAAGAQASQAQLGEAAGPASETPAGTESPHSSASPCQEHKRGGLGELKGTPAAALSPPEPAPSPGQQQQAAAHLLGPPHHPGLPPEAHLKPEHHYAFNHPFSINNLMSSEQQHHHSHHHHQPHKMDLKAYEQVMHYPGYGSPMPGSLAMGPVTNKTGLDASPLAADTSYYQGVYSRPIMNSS
# Procedure, shortened: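 Transient MRTU transfection of HepG2 liver cells; 24 h treatment; total RNA → oligo(dT) RT → PCR → FAM primer extension → HpaI cut → CE. Bidirectional fit vs DMSO.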
# [17] = ATG_FoxO_CIS: Attagene CIS-FACTORIAL HepG2 Assay for human Forkhead box O (FoxO) (AID 2282943); settings: HepG2 Attagene cis-reporter, FoxO element, mRNA; actives raise or lower the signal
# Procedure, shortened: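 HepG2, transient MRTU transfection (cis element, endogenous TFs). Dose 24 h. TriZol RNA → oligo(dT) RT → PCR → 6-FAM primer extension → HpaI cut → CE. Gain/loss vs DMSO.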
# [18] = ATG_GATA_CIS: Attagene CIS-FACTORIAL HepG2 Assay for human GATA Binding Protein (AID 2282944); settings: HepG2 GATA cis-element reporter, Attagene multiplex mRNA; actives raise or lower the signal
# Procedure, shortened: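 Cells: HepG2, transiently transfected with cis-regulated reporter transcription units. Exposure: 24 h. Detection: RT-PCR plus capillary electrophoresis of FAM-labeled fragments. Analysis: bidirectional, DMSO as baseline.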
# [19] = ATG_M_19_CIS: Attagene CIS-FACTORIAL HepG2 Assay for M19 Transcription Factor (Internal Marker) (AID 2282939); settings: HepG2 Attagene CIS-FACTORIAL M19 internal marker reporter; actives raise or lower the signal
# Procedure, shortened: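 HepG2, MRTU transient transfection, 24 h dosing. Total RNA → RT-PCR → 6-FAM primer extension → HpaI digest → CE fluorescence. Bidirectional curve fit, DMSO negative control.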
smiles,measurement,setting,value
CC(C)(c1ccccc1)c1ccc(Nc2ccc(C(C)(C)c3ccccc3)cc2)cc1,outcome,[1],inactive
same,outcome,[2],inactive
same,outcome,[3],inactive
same,outcome,[4],inactive
same,outcome,[5],inactive
same,outcome,[6],inactive
same,outcome,[7],inactive
same,outcome,[8],inactive
same,outcome,[9],inactive
same,outcome,[10],inactive
same,outcome,[11],inactive
same,outcome,[12],inactive
same,outcome,[13],inactive
same,outcome,[14],inactive
same,outcome,[15],inactive
same,outcome,[16],inactive
same,outcome,[17],inactive
same,outcome,[18],inactive
CCCCCC1=CCCC1=O,AC50,[1],0.106 µM (active)
same,outcome,[2],inactive
same,outcome,[3],inactive
same,outcome,[5],inactive
same,outcome,[6],inactive
same,outcome,[7],inactive
same,outcome,[8],inactive
same,outcome,[9],inactive
same,outcome,[12],inactive
same,outcome,[13],inactive
same,outcome,[19],inactive
same,outcome,[14],inactive
same,outcome,[15],inactive
same,outcome,[16],inactive
same,outcome,[17],inactive
same,outcome,[18],inactive
CCCCC(=O)O,outcome,[1],inactive
same,outcome,[2],inactive
same,outcome,[3],inactive
same,outcome,[4],inactive
same,outcome,[5],inactive
same,outcome,[6],inactive
same,outcome,[7],inactive
same,outcome,[8],inactive
same,outcome,[9],inactive
same,outcome,[10],inactive
same,outcome,[11],inactive
same,outcome,[12],inactive
same,outcome,[13],inactive
same,outcome,[19],inactive
same,outcome,[14],inactive
same,outcome,[15],inactive
same,outcome,[16],inactive
same,outcome,[17],inactive
same,outcome,[18],inactive
O=C(C=Cc1ccccc1)OCCc1ccccc1,outcome,[1],inactive
same,outcome,[2],inactive
same,outcome,[3],inactive
same,AC50,[4],24.8 µM (active)
same,outcome,[5],inactive
same,outcome,[6],inactive
same,outcome,[7],inactive
same,outcome,[8],inactive
same,outcome,[9],inactive
same,outcome,[10],inactive
same,outcome,[11],inactive
same,outcome,[12],inactive
same,outcome,[13],inactive
same,outcome,[19],inactive
same,AC50,[14],32.7 µM (active)
same,outcome,[15],inactive
same,outcome,[16],inactive
same,outcome,[17],inactive
same,outcome,[18],inactive
CC(C)CCOCc1ccccc1,outcome,[1],inactive
same,outcome,[2],inactive
same,outcome,[4],inactive
same,outcome,[5],inactive
same,outcome,[6],inactive
same,outcome,[7],inactive
same,outcome,[8],inactive
same,outcome,[9],inactive
same,outcome,[11],inactive
same,outcome,[12],inactive
same,outcome,[13],inactive
same,outcome,[14],inactive
same,outcome,[15],inactive
same,outcome,[16],inactive
same,outcome,[17],inactive
same,outcome,[18],inactive
CC(=O)OC(C)c1ccccc1 (stereo not drawn),outcome,[1],inactive
same,outcome,[2],inactive
same,outcome,[3],inactive
same,outcome,[4],inactive
same,outcome,[5],inactive
same,outcome,[6],inactive
same,outcome,[7],inactive
same,outcome,[8],inactive
same,outcome,[9],inactive
same,outcome,[10],inactive
same,outcome,[11],inactive
same,outcome,[12],inactive
same,outcome,[13],inactive
same,outcome,[19],inactive
same,outcome,[14],inactive
same,outcome,[15],inactive
same,outcome,[17],inactive
same,outcome,[18],inactive
COC(=O)C=Cc1ccccc1,outcome,[1],inactive
same,outcome,[2],inactive
same,outcome,[3],inactive
same,outcome,[4],inactive
same,outcome,[5],inactive
same,outcome,[6],inactive
same,outcome,[7],inactive
same,outcome,[8],inactive
same,outcome,[9],inactive
same,outcome,[12],inactive
same,outcome,[13],inactive
same,outcome,[19],inactive
same,outcome,[14],inactive
same,outcome,[15],inactive
same,outcome,[16],inactive
same,outcome,[17],inactive
same,outcome,[18],inactive
